# Shown are actives, neighbours in structure and some others; about 19% of the full set was active somewhere.
# HT1080-NT tox – kills 2HG-producing HT-1080-NT fibrosarcoma cells; Potency, µM (top dose mostly 46.1 µM), for inactives: at the top dose activity, negative = less viability, usual class: cytotoxic; HT-1080-NT fibrosarcoma viability, CellTiter-Glo ATP luminescence, 48 h; 360,000 compounds, 1.6% hits;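 also: NT is the 2HG producing partner of a matched IDH1 knockdown line; 0% = DMSO-treated cells and -100% = media-only wells without cells; nearly all actives have a fitted effect of over 55% in size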
#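 Viability by CellTiter-Glo luminescence after 48 h compound exposure at 37C of HT-1080-NT cells (750/well, RPMI, 5% FBS). % activity scaled between DMSO wells and medium-only wells, then curve-fitted and categorized by curve class.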
# DT40 TDP1 no CPT – qHTS for Inhibitors of human tyrosyl-DNA phosphodiesterase 1 (TDP1): qHTS in cells in absence of CPT; DT40 Tdp1-/- hTDP1 cells, no CPT, ATP luminescence, 48 h; Potency, µM (titrated, usually from 46.2 µM), inactives show at the top dose activity change, negative = growth inhibition, hits mostly inhibitors; 420,000 compounds, 15% hits; AID 686978, 2013; also: nearly all actives have a fitted effect of over 55% in size
#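 Growth of hTDP1-complemented DT40 Tdp1-knockout cells is measured by ATP luminescence after at least 48 hr compound exposure at 37 °C, with DMSO substituting for the 20 nM CPT used in the parallel screen.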
# HT1080 IDH1KD tx – HT-1080 IDH1 knockdown cell toxicity (counter line); HT-1080 IDH1 knockdown viability, ATP luminescence, 48 h; Potency, µM (doses to about 46.1 µM), inactives show at the top dose activity, negative = toxicity, hits mostly cytotoxic; 360,000 compounds, 2% hits;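 also: 0% = DMSO wells and -100% = cell-free medium wells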
#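 Cytotoxicity counter-line: IDH1KD HT-1080, 48 h, CellTiter-Glo. Curves classed by r2, magnitude and activity.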
# KB-3-1 cytotox – KB-3-1 parental cell cytotoxicity; KB-3-1 viability, CellTiter-Glo ATP luminescence, 72 h; Potency, µM (titrated, usually from 46.1 µM), most hits filed as cytotoxic; 400,000 compounds, 1.4% hits; AID 1347075; also: nearly all actives have a fitted effect of over 60% in size
#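 Screening of KB-3-1 cells (DMEM, 10% FBS, phenol-red free) ran from lowest to highest compound concentration; after 72 h at 37 °C viability was read luminescently and curves fitted.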
# DT40 TDP1 CPT – DT40-hTDP1 cell growth loss with CPT | chicken DT40 Tdp1-/-;hTDP1 cells + 20 nM CPT, ATP luminescence, 48 h | Potency, µM (doses to about 46.2 µM), inactives show at the top dose activity change, negative = growth inhibition, usual class: inhibitors | 420,000 compounds, 12% hits | AID 686979; also: nearly all actives have a fitted effect of over 55% in size
#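 Chicken DT40 Tdp1-/- cells stably complemented with human TDP1 were seeded at 400 cells/well in medium containing 20 nM camptothecin, exposed to pin-transferred compounds, and grown at 37 °C for at least 48 hr. Viability was read as ATP luminescence.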
# KB-V1 cytotox – KB-V1 MDR subline cytotoxicity; KB-V1 MDR cells viability, CellTiter-Glo, 72 h; 400,000 compounds, 3.4% hits; Potency, µM (titrated, usually from 46.1 µM), hits mostly cytotoxic; also: nearly all actives have a fitted effect of over 60% in size
#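 Readout: CellTiter-Glo luminescence, 10 min after addition. Cells: KB-V1 MDR subline, 72 h at 37 degrees C with compound. Analysis: corrected, normalized data fitted to concentration-effect curves.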
# * marks the source's active call; other numbers are inactive results; i = inactive; ? = inconclusive; nt = no result shown. Calls follow the shape of the dose curve; as a rule, active = well fitted curve in the direction sought with a large enough effect; inconclusive = small, poorly fitted or top-dose-only effect, or another doubt; inactive = no such curve, though single readings can be large; an effect the other way counts as inactive or inconclusive. Unless noted, % is scaled to controls: 0 for no effect and ±100 for the full control effect; potency is read from the fitted curve at half-maximal effect.
SMILES,HT1080-NT tox,DT40 TDP1 no CPT,HT1080 IDH1KD tx,KB-3-1 cytotox,DT40 TDP1 CPT,KB-V1 cytotox
Cc1ccc2oc(C(=O)N3CCC(c4nc5ccccc5s4)CC3)c(C)c2c1,nt,-27.5%,nt,?,?,i
CC(=O)NCCc1c(C)n(Cc2ccccc2)c2ccccc12,-1.2%,-16.9%,-1.0%,i,6.9%,i
COc1ccc(/C(C)=N/Nc2nc(C)cc(-c3ccccc3)n2)cc1,?,4.61µM*,?,?,4.11µM*,i
C(=C\c1ccccc1)/CSc1nnc(-c2ccccc2)n1Cc1ccco1,7.08µM*,4.61µM*,7.08µM*,i,5.17µM*,18.4µM*
CCN1C(=O)[C@@H]2[C@@H](c3ccc(SC4CCCCC4)c(OC)c3)N3CCCC[C@@]3(C(=O)OC)[C@@H]2C1=O,-12.6%,?,?,?,20.6µM*,i
CCc1nn2c(=O)c(S(=O)(=O)Nc3ccc(OC)c(Cl)c3)c(C)nc2s1,nt,?,nt,i,-27.2%,i
CC1CCN(CCCNC(=O)c2ccc3c(=O)n(Cc4ccc(Cl)cc4)c(=S)[nH]c3c2)CC1,-8.0%,?,-8.9%,?,?,?
CN[C@H]1C[C@H]2c3[nH]c4ccccc4c3CCN2C(=O)[C@H]1[C@H](C)O,-1.0%,?,1.2%,i,-3.3%,i
O=C(NCC(c1cccnc1)N1CCN(c2ccccc2F)CC1)c1ccccc1 (stereo not drawn),-3.5%,?,3.3%,i,?,i
COc1ccc(OC)c(CNC(=O)CSc2c3c(nc4cc(Cl)ccc24)CCCC3)c1,nt,23.1µM*,nt,i,16.4µM*,i
Cc1cc(C)c(NC(=O)CSc2ccc(-c3cccnc3)nn2)c(C)c1,0.0%,-26.6%,-0.7%,i,-14.8%,i
CCC(C)(C)c1nnc(NC(=O)c2cccc([N+](=O)[O-])c2)s1,-15.7%,-15.9%,-8.9%,i,-20.0%,20.6µM*
COc1ccc(S(=O)(=O)N2CC3CCCN3c3cc(C(F)(F)F)ccc32)cc1 (stereo not drawn),-12.8%,?,-10.4%,?,20.6µM*,?
COc1cccc(NC(=O)CCc2nnc3n(Cc4ccccc4Cl)c(=O)c4ccccc4n23)c1,nt,?,nt,nt,16.4µM*,nt
CCS(=O)(=O)N1CCN(c2ccc(C(=O)N3CCOCC3)cc2[N+](=O)[O-])CC1,1.5%,3.8%,0.9%,i,0.9%,i
CCCCN(C)c1c(C)nc2ccc(C(=O)NCCCn3ccnc3)cn12,-14.1%,-17.5%,12.7%,i,-21.6%,i
CN1CCc2c(OCC(=O)N3N=C(c4cccs4)CC3c3ccc(F)cc3)cccc2C1=O (stereo not drawn),23.1µM*,29.1µM*,?,?,11.6µM*,i
COCCCCC(=NOCCN)c1ccc(C(F)(F)F)cc1,nt,23.7µM*,nt,nt,13.3µM*,nt
O=C(CSc1cccc2cccc(Cl)c12)NCc1cccs1,-10.7%,25.9µM*,2.9%,?,?,i
O=C(O)c1ccc2cccnc2c1O,4.7%,-1.2%,18.0%,i,-0.3%,i
O=C(NC(c1ccc(Cl)cc1)c1cnccn1)C1CCN(CCOc2ccc(F)cc2)CC1 (stereo not drawn),?,18.4µM*,?,i,?,i
CC1=C(C(=O)N2CCCCCC2)CC(CC(=O)NC2CCCCC2)C(=O)N1CCC1=CCCCC1 (stereo not drawn),-29.6%,?,-15.4%,i,13µM*,i
O=C1c2ccccc2C(Nc2ccc(S(=O)(=O)N3CCCCCC3)cc2)N1Cc1ccco1 (stereo not drawn),1.0%,16.4µM*,-11.0%,i,20.6µM*,i
O=C(CCC(=O)N1CCSc2ccccc21)NCc1ccccc1,-0.8%,-9.3%,4.4%,i,?,i
COC(=O)c1cc2sccc2n1Cc1ccc(F)cc1Cl,nt,-21.3%,nt,i,-23.7%,i
SMILES,HT1080-NT tox,DT40 TDP1 no CPT,HT1080 IDH1KD tx,KB-3-1 cytotox,DT40 TDP1 CPT,KB-V1 cytotox
CCOC(=O)CSc1nc2ccc(NC(=O)c3ccc(F)cc3)cc2s1,nt,-27.1%,nt,i,-3.2%,i
O=C(NCCc1ccc2c(c1)OCCO2)c1ccccn1,15.9%,?,9.0%,i,?,i
COc1c(O)cc(O)cc1O,nt,-19.3%,nt,nt,-18.1%,nt
COc1ccc2c(c1)CC(C(=O)NCCCN1CCN(c3ccc(F)cc3)CC1)CO2 (stereo not drawn),nt,25.9µM*,nt,i,20.6µM*,i
Cc1c(C(=O)NCCc2ccccn2)cnn1-c1nccc(-c2cccs2)n1,nt,-17.5%,nt,nt,-12.0%,nt
COc1cc(OC)c2c(-c3cccc(-c4ccc(N(C)C)cc4)c3)cc(=O)oc2c1,?,1.16µM*,1.3µM*,2.59µM*,1.84µM*,?
CCn1c(C(=O)NCc2ccc(F)cc2)cc2oc3ccccc3c21,nt,?,nt,i,20.6µM*,?
Cc1cccn2c(=O)c3cc(C(=O)O)n(C)c3nc12,-9.7%,-8.8%,-12.6%,i,-7.3%,i
COc1ccc(Cl)cc1NC(=O)Nc1ccccc1C(N)=O,7.8%,8.2µM*,5.8%,i,18.4µM*,i
C[C@H]1CN=C(Nc2ccccc2)N1CCc1ccc(F)cc1,-2.9%,?,-2.6%,i,-23.3%,i
CC(O)(c1ccccc1)c1nc(-c2ccccc2)cs1 (stereo not drawn),?,?,?,i,20.6µM*,i
O=S(=O)(c1ccc(Cl)c(C(F)(F)F)c1)N1CCN(CC(O)COCC2CCCO2)CC1 (stereo not drawn),-16.2%,18.4µM*,-4.9%,i,20.6µM*,i
c1c2c(cc3sc(N4CCOCC4)nc13)OCCO2,-24.7%,18.4µM*,?,?,?,20.6µM*
CCNc1nc2c(c(=O)n(C)c(=O)n2C)n1CC(O)COc1ccccc1 (stereo not drawn),nt,nt,nt,?,nt,5.17µM*
O=c1[nH]cnc2c1sc1nc3c(c(-c4ccc(Cl)cc4)c12)CCC3,-0.5%,-28.5%,2.2%,i,-4.6%,?
Cc1ccccc1-n1c(SCC(=O)N2CCN(c3ccccn3)CC2)nnc1N1CCOCC1,0.5%,-12.9%,-1.4%,i,1.1%,i
CCn1c(=O)cc(OCC(=O)N2CCN(c3ccc(C)cc3)C(C)C2)c2ccccc21 (stereo not drawn),nt,6.51µM*,nt,i,7.31µM*,i
